From a collection of fitness landscapes (doi:10.1038/s41467-024-54723-y)
Over roughly 18,000 sequences, “TetR repression strength (sort-seq, GFP reporter)” has its median near 0.23; the highest 2% begin near 0.68. The sample holds the highest values, similar sequences and a random draw of the others, so the mix is not that of the screen.

biological target: TetR (class B, Tn10) (UniProt P04483); assay: TetR repression strength (sort-seq, GFP reporter) (relative to tetO2 = 1); higher = stronger repression; settings: E. coli
In short: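 Escherichia coli SIG10-MAX cells carried a low-copy plasmid library in which eight operator positions were randomized between a constitutive promoter and sfGFP, and TetR was expressed constitutively. After 5 h of growth at 37 °C in LB with 50 µg/mL chloramphenicol, 10^6 cells were FACS-sorted into 13 fluorescence bins, and each bin was Illumina-sequenced. Repression strength was the top bin index plus one minus the read-weighted mean bin, divided by the value for the unaltered operator. Across three independent transformations, only library members with ≥30 reads in every replicate and a CV ≤0.5 were averaged.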

Chain of TetR (class B, Tn10) (P04483 whole entry): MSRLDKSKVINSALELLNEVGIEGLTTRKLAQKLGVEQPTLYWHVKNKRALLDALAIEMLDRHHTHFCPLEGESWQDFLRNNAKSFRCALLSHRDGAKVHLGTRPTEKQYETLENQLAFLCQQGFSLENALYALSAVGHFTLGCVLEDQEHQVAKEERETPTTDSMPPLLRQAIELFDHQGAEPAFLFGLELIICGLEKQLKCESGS

Sequence | TetR repression strength
TCCCGTCTAGTGAAGGAGA | 0.315
TCCCGGTAAGTAGGCGAGA | 1.05
TCCCGGTAAGTGATGGAGA | 0.338
TCCCGGTCAGTTCCTGAGA | 0.26
TCCCGCTCAGTGTCAGAGA | 0.244
TCCCCAGGAGTCCGGGAGA | 0.332
TCCCGGGGAGTGGGCGAGA | 0.225
TCCCTATGAGTTTAAGAGA | 1.03
TCCCCTGAAGTGGCAGAGA | 0.204
TCCCGGTCAGTCCTCGAGA | 0.15
TCCCTGGCAGTAGGGGAGA | 0.185
TCCCGCAGAGTTAGAGAGA | 0.5
TCCCGGAGAGTCGTTGAGA | 0.118
TCCCTATCAGTTACTGAGA | 0.698
TCCCCTCGAGTGATTGAGA | 0.244
TCCCTTTTAGTTATAGAGA | 0.231
TCCCGGTCAGTGCTAGAGA | 0.638
TCCCCGAAAGTCGCGGAGA | 0.128
TCCCTATCAGTCATAGAGA | 0.924
TCCCCCGGAGTTTATGAGA | 0.801
TCCCGTTCAGTGCGAGAGA | 0.0532
TCCCGTCGAGTGAAGGAGA | 0.311
TCCCGATAAGTAGCGGAGA | 0.234
TCCCGTTTAGTATTTGAGA | 0.713
TCCCCGATAGTCGACGAGA | 0.0424
TCCCGGCAAGTGCTTGAGA | 0.155
TCCCGGTAAGTAGGAGAGA | 0.229

Sequence | TetR repression strength
TCCCCATAAGTGATAGAGA | 0.522
TCCCATATAGTTAGCGAGA | 0.247
TCCCACCGAGTGTTGGAGA | 0.286
TCCCACTGAGTTGGAGAGA | 0.16
TCCCTAATAGTGCTTGAGA | 1.01
TCCCGCCAAGTGCGCGAGA | 0.258
TCCCGTTAAGTGCTAGAGA | 0.685
TCCCTGTAAGTATGGGAGA | 0.174
TCCCGTTCAGTAGGCGAGA | 0.261
TCCCCCTCAGTTGTAGAGA | 0.237
TCCCCACTAGTACGTGAGA | 0.363
TCCCATATAGTTTGGGAGA | 0.175
TCCCTAAGAGTAAACGAGA | 0.446
TCCCTGGCAGTGTGTGAGA | 0.164
TCCCTTGAAGTATCGGAGA | 0.146
TCCCGTCGAGTGAAAGAGA | 0.69
TCCCTCGAAGTGCGGGAGA | 0.25
TCCCATCCAGTGGGGGAGA | 0.175
TCCCGTACAGTCGGGGAGA | 0.698
TCCCTCTCAGTTAGTGAGA | 0.339
TCCCCTCTAGTGTAAGAGA | 0.155
TCCCCTGTAGTCGGGGAGA | 0.858
TCCCTGTCAGTAATCGAGA | 0.535
TCCCATCAAGTTAATGAGA | 0.0658
TCCCGACGAGTAGTGGAGA | 0.171
TCCCGTAGAGTGTACGAGA | 0.175
